Compound activity: PubChem, Johns Hopkins Ion Channel Center
Shown are actives, neighbours in structure and some others; about 2.3% of the full set was active somewhere.
CHT block = inhibitors of human choline transporter CHT | CHT-expressing cells, membrane potential dye, choline response; hits give low values | B-score at 10 µM | 310,000 compounds, 0.86% hits;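 active = B-score over 3 SD under the library average, and starting fluorescence ratio not unusually high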;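 also: choline stimulus applied at its EC90 after an EC20 pre-addition; B-score computed on integrated fluorescence ratio after choline addition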
Target sequence (Q9GZV3 whole entry, looked up): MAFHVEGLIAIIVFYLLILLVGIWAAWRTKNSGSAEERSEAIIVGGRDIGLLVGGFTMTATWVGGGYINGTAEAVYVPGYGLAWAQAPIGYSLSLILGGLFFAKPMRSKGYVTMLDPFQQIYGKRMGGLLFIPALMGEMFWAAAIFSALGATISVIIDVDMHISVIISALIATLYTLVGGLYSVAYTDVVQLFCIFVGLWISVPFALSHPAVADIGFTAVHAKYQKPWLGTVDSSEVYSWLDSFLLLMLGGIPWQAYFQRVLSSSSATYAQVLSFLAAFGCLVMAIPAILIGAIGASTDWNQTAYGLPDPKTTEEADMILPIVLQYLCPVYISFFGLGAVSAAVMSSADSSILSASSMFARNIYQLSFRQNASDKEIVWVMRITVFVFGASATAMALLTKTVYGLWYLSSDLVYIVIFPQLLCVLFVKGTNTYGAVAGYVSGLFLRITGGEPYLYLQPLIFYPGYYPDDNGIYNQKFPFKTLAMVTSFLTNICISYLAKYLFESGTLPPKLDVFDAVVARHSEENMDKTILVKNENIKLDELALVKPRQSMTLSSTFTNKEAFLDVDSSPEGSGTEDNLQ
TMEM16A inh = TMEM16A chloride channel inhibitors, primary screen, cell-based, HTS; HEK293 TMEM16A/YFP iodide influx fluorescence, ionomycin; normalized B-score (activity score, 25-100; higher = stronger inhibition) at 10 µM; 310,000 compounds, 1.2% hits;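 active = ratio plate-corrected score three or more library SD toward inhibition, starting fluorescence score within five deviations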;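 also: score derived from kinetic fluorescence span divided by baseline fluorescence per well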
CHT allo act = CHT positive allosteric modulators, primary screen, cell-based, membrane potential dye, choline EC20 | CHT-expressing cells; hits give high values; LV-AA mutant CHT in HEK293 cells | High affinity choline transporter 1 (Homo sapiens), Q9GZV3 | 310,000 compounds, 0.49% hits | B-score at 10 µM;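 active = initial fluorescence not abnormally high and integrated response B-score, plate-corrected, over 3 SD above library mean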
TMEM16A act = TMEM16A chloride channel activators or potentiators, primary screen, cell-based, HTS; 340,000 compounds, 0.3% hits; AID 623877, 2012; B-score at 10 µM; HEK293 TMEM16A/YFP-H148Q/I152L, iodide quench fluorescence; hits give low values; Anoctamin-1 (Mus musculus), Q8BHY3;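 active = fluorescence-ratio B-score plate-corrected deviation score at least 3 library SD below zero, with starting fluorescence score within 5 deviations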;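 also: channel opened by trigger with iodide after compound preincubation; score built on the fluorescence ratio of max minus min over baseline; more negative score means more quench and so TMEM16A activation or potentiation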
TMEM16A reconf = TMEM16A chloride channel inhibitors, confirmation, cell-based, re-confirmation | HEK293 TMEM16A/YFP-H148Q, iodide quench fluorescence; ionomycin added to raise cell calcium | AID 652189, 2013 | 2,300 compounds, 39% hits | inhibition, % at 10 µM | shares compounds with TMEM16A inh;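 active = mean duplicate percent inhibition, scaled so buffer wells are 0 and the reference blocker 100, over three buffer SD above buffer mean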
HEK293 Ca mobil = calcium mobilization in TMEM16A/YFP HEK293 cells, confirmation, counter-screen for TMEM16A inhibitor project | shares compounds with TMEM16A inh | Fluo4 calcium mobilization | calcium response (% of ionomycin), % at 10 µM | 2,300 compounds, 2% hits | AID 652231, 2013;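 active = duplicate-averaged calcium signal over 20% of the ionomycin maximum, relative to buffer baseline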;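 also: each well's signal is peak minus trough fluorescence divided by its pre-addition baseline; 0% = buffer wells and 100% = ionomycin wells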
YFP-HEK293 quench = iodide YFP quench changes in parental YFP-HEK293, counter-screen for TMEM16A inhibitor project, cell-based; YFP ratio F(max-min)/F0 at 10 µM; 2,300 tested, under 10 active; ionomycin; shares compounds with TMEM16A inh;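 active = yellow fluorescent protein signal ratio exceeding the buffer control mean by over 5 SD of those controls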;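 also: ratio is mean of duplicate wells from kinetic YFP trace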
ClC-1 inh = ClC-1 chloride channel inhibition, selectivity assay for TMEM16A inhibitor project, cell-based, voltage-dependent ClC-1; shares compounds with TMEM16A inh; ratio percent, % at 10 µM; 2,300 tested, under 10 active; CHO ClC-1-YFP, iodide influx fluorescence quench; iodide control reads 0, buffer control 100;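 active = duplicate-mean ratio percent above the mean of iodide-only control wells, which defines zero, plus 5 of their SD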;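 also: higher percent means stronger block of ClC-1 iodide influx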
Starred values were filed as active, the others as inactive; i = inactive; / = not tested or not shown.

SMILES | CHT block | TMEM16A inh | CHT allo act | TMEM16A act | TMEM16A reconf | HEK293 Ca mobil | YFP-HEK293 quench | ClC-1 inh
COc1ccc(Cl)cc1NC(=O)CSc1nnc(Cc2ccc(C)cc2)c(=O)[nH]1 | i | 25* | i | i | i | i | -0.94 | -17
O=C1CC(c2ccccc2)c2ccc(O)cc2O1 (stereo unspecified) | i | 25* | i | i | i | i | -1.1 | 7
Nc1ccc(CCS(N)(=O)=O)cc1 | i | 25* | i | i | i | i | -0.89 | -2
O=C(c1cc(-c2ccccc2)nc2ccccc12)N1N=C(C(F)F)CC1(O)C(F)F (stereo unspecified) | i | 100* | i | i | i | i | -0.95 | -4
CSc1ccccc1OCc1cc(C(=O)N2CCC(c3ccncc3)CC2)no1 | i | 100* | i | i | i | i | -1.2 | -20
C=CCN(CC=C)C(=O)Nc1cc(Cl)ccc1OC | i | 25* | i | i | i | i | -1.1 | -5
CC(C)n1cc(C#N)c(N)n1 | / | / | / | i | / | / | / | /
COc1ccc(CNC(=O)CCc2c[nH]c3ccccc23)cc1 | i | 100* | i | i | i | i | -1.1 | -10
O=C(OCCN1CCN(c2ncc(C(F)(F)F)cc2Cl)CC1)c1ccc(Cl)cc1 | i | 100* | i | i | i | i | -1.1 | -6
COc1ccc(CC2(CO)CCN(Cc3cnc(-c4ccccc4C)nc3)CC2)cc1 | i | 25* | i | i | i | i | -1 | -9
O=C(NC(=S)NC1CCC(O)CC1)c1ccco1 (stereo unspecified) | / | / | / | i | / | / | / | /
COc1ccccc1NC(=O)C(Sc1ccccc1)c1ccccc1 (stereo unspecified) | i | i | i | i | / | / | / | /
CCOC(=O)C1=C(CSc2nc3ccccc3s2)NC(=O)NC1c1ccc(OC)cc1 (stereo unspecified) | i | 25* | i | i | i | i | -1.1 | -16
COc1ccc2c(-c3ccccc3)cc(=S)[nH]c2c1 | i | i | i | i | / | / | / | /
O=C(Cc1ccccc1)N/N=C/c1ccc(-c2ccc([N+](=O)[O-])cc2)o1 | i | i | i | i | / | / | / | /
COc1ccc(CN(C)C(=O)c2ccccc2OCc2c(C)noc2C)c(OC)c1 | / | / | / | i | / | / | / | /
COc1ccc(C2=NOC(Cn3c(Cc4ccc(Cl)cc4)nc4c3c(=O)n(C)c(=O)n4C)C2)cc1 (stereo unspecified) | i | i | i | i | / | / | / | /
O=C(COc1ccc2ccccc2c1)N/N=C/C1CC=CCC1 (stereo unspecified) | i | i | i | i | / | / | / | /
Cc1noc(C)c1S(=O)(=O)Nc1ccccc1Cl | i | i | i | i | / | / | / | /
Cc1cc(NC(=O)CN2C(=O)[C@@H]3[C@H](C2=O)[C@@H]2C[C@H]3C(Br)C2Br)no1 (stereo partly specified) | i | i | i | i | / | / | / | /
CC(C)(C)NC(=O)C(c1ccccc1)N(Cc1ccco1)C(=O)c1csnn1 (stereo unspecified) | i | i | i | i | / | / | / | /
CNC(=O)C(C)NS(=O)(=O)c1ccc(F)cc1 (stereo unspecified) | i | i | i | i | / | / | / | /
COc1cc(Cl)ccc1OCc1cc(C(=O)N(C)Cc2cccc3cnccc23)no1 | i | 100* | i | i | 25%* | i | -1.1 | -13
Cc1ccc(C(=O)N2c3ccccc3N(Cc3ccccc3)C(=O)C2(C)C)cc1 | i | 100* | i | i | 24%* | i | -0.97 | -10
CCc1c(C)nc2ncnn2c1NCCc1ccc(OC)cc1 | i | 25* | i | i | i | i | -0.82 | -20
SMILES | CHT block | TMEM16A inh | CHT allo act | TMEM16A act | TMEM16A reconf | HEK293 Ca mobil | YFP-HEK293 quench | ClC-1 inh
COc1ccc(-c2cc(C(F)(F)F)nc(SCCC(=O)N3CCCC3)n2)cc1 | i | 100* | i | i | i | i | -1.3 | -16
COc1ccc(C(=O)OCC(=O)N(C)C2CCS(=O)(=O)C2)cc1S(=O)(=O)N(C)Cc1ccccc1 (stereo unspecified) | i | i | i | i | / | / | / | /
O=C(c1ccco1)N1CCN(C(=O)C(c2ccccc2)c2ccccc2)CC1 | i | i | i | i | / | / | / | /
CCCCN(C(=O)C1=NN(c2ccccc2)C(=O)CC1)c1c(N)n(CCC)c(=O)[nH]c1=O | / | / | / | i | / | / | / | /
Cc1cc(C)n(C(C)CNS(=O)(=O)c2ccccc2)n1 (stereo unspecified) | i | i | i | i | / | / | / | /
O=C(CSc1nnc(-c2ccccc2)n1Cc1ccccc1)N1CCCC1 | i | i | i | i | / | / | / | /
CC(Oc1cccc(Cl)c1)C(=O)Nc1ccc(N2CCOCC2)cc1N1CCOCC1 (stereo unspecified) | i | 25* | i | i | i | i | -1 | -8
CCOC(=O)c1c(S(=O)(=O)NCCCc2ccco2)c(C)n(C)c1C | i | i | i | i | / | / | / | /
Cc1ccc(S(=O)(=O)N2CCN(C(=O)/C=C/c3ccccc3)CC2)cc1C | / | / | / | i | / | / | / | /
CCn1c(SCC(=O)N=Nc2c(O)[nH]c3ccccc23)nnc1-c1ccc(C(C)(C)C)cc1 | i | i | i | / | / | / | / | /
NC(=O)C1CCN(CCS(=O)(=O)c2ccc(Cl)cc2)CC1 | i | i | i | i | / | / | / | /
CCc1cc(=O)oc2cc(C)cc(OCC(=O)NCCCn3ccnc3)c12 | i | i | i | i | / | / | / | /
CCOC(=O)c1sc(NC(=O)c2ccncc2)c(C#N)c1C | i | 25* | i | i | 35%* | i | -1.1 | -23
COc1ccc(C(CNC(=O)CN2C(=O)NC(C)(c3ccc4ccccc4c3)C2=O)N2CCCC2)cc1 (stereo unspecified) | / | / | / | i | / | / | / | /
O=C(c1ccco1)[C@@H]1[C@@H]2C(=O)N(c3ccc(F)cc3)C(=O)[C@@H]2[C@H]2C=Cc3ccccc3N21 | i | i | i | i | / | / | / | /
